# Compound activity deposited in PubChem by The Scripps Research Institute Molecular Screening Center.
# HTR5A inv ctr: counter-screen for OPRM1-OPRD1 inverse agonists: human HTR5A inverse agonism; P47898; inhibition, % at 9.3 µM; AID 504634; HTR5A cell line, luminescence; hit rate 0.083% among 340,000; in the data active = inhibition mostly above about 23%, no sharp cut-off; inactive = mostly below about 18%;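 also: 0% = cells with DMSO and 100% = no-cell wells with DMSO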
# MOR-DOR ag: agonists of human mu-delta opioid receptor heterodimerization; cells, OPRM1-OPRD1 heterodimerization, luminescence; hit rate 0.3% among 340,000; activation, % at 9.3 µM; AID 504326; in the data active = activation above about 18%;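 also: 0% = vehicle-treated cells and 100% = reference agonist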
# Target sequence (P35372 whole entry, looked up): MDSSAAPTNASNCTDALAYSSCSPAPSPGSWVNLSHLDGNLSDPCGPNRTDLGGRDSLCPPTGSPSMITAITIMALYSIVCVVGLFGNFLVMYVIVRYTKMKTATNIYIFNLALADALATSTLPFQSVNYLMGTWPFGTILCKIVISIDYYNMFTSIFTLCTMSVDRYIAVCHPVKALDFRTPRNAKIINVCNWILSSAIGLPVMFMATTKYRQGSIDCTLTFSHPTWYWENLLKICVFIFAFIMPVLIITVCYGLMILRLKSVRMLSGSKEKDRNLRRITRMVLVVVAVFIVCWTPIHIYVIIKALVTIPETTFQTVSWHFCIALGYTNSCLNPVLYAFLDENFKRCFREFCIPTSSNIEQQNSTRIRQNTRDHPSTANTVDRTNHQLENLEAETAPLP
# Target sequence (P41143 whole entry, looked up): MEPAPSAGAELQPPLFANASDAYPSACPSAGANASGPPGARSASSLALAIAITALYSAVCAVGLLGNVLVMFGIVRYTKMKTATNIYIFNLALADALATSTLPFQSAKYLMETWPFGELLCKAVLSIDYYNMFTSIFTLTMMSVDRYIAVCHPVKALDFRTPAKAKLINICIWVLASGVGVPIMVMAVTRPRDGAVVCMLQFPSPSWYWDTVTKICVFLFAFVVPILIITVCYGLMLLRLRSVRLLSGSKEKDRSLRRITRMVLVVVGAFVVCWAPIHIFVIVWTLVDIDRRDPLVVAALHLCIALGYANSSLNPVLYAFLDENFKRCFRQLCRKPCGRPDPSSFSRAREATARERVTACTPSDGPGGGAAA
# HTR5A ag ctr: activates human HTR5A in OPRM1-OPRD1 agonist counter-screen; activation, % at 9.3 µM; hit rate 0.61% among 340,000; AID 504692; HTR5A agonist assay, luminescence, cell-based; P47898; in the data active = activation mostly above about 9.5%, no sharp cut-off; inactive = mostly below about 7.6%;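 also: 0% = cells with vehicle only and 100% = reference agonist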
# OPRM1-OPRD1 inv: mu-delta opioid heterodimer inverse agonism | AID 504357 | hit rate 0.21% among 340,000 | P35372+P41143 | cell-based MOR-DOR heterodimer luminescence | inhibition, % at 9.3 µM; in the data active = inhibition above about 22%, passing the limit was not always enough;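 also: 0% = cells with DMSO and 100% = wells without cells with DMSO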
# * hit, by the source's call. The list is not random: actives were taken first. Their share in the collection is about 1.1%.
SMILES,HTR5A inv ctr,MOR-DOR ag,HTR5A ag ctr,OPRM1-OPRD1 inv
COc1ccc2c(C#CCCO)c(-c3ccc(S(C)(=O)=O)cc3)sc2c1,-45,-1,13*,4
Cn1c(=O)c2c(ncn2CC(COCc2ccc(Cl)cc2)OCc2ccc(Cl)cc2)n(C)c1=O (configuration not stated),-6,-1,2,5
Cc1cc(NC(=O)COC(=O)c2oc3c(ccc4ccccc43)c2C)no1,-1,5,0,-30
CC(C)(C)c1ccc(OCc2ccc(C(=O)N/N=C/c3ccc(O)c(O)c3)cc2)cc1,-22,5,8.8*,-24
Cc1ccc(NC2=C/C(=N\S(=O)(=O)c3cccs3)c3ccccc3C2=O)c(C)c1,8,22*,-3,-112
COC(=O)CCC(=O)c1oc2ccc(Br)cc2c1N,-26,-3,12*,13
Cc1ccc2c(c1)C(c1ccc(O)cc1)(c1ccc(O)cc1)C(=O)N2C,-28,-1,10*,7
Cc1ccc(C(=O)NNc2ncnc3c2cnn3C)cc1,-20,-4,4,21
CCOC(=O)C1CCCN(c2c(C(=O)c3ccccc3)cnc3ccc(OC)cc23)C1 (configuration not stated),30*,-7,-12,36*
Cc1ccc(NC(=O)c2ccc(CNS(=O)(=O)c3cccc(C(F)(F)F)c3)cc2)cc1,3,0,-2,-2
CCOc1ccc(Cn2nnc(C(=O)Nc3cc(OC)cc(OC)c3)c2N)cc1,-3,3,1,-13
COc1ccc(NS(=O)(=O)c2cc(NS(=O)(=O)c3cc(C(=O)O)ccc3OC)ccc2C)cc1,13,-5,-7,20
Cc1ccc(CNCC(=O)Nc2ccc(C)cc2Br)cc1,13,2,12*,-10
O=C1NC[C@@H](c2ccccc2)OC(=O)[C@@H](Cc2ccc(F)cc2)C/C=C\C[C@@H]1CC(=O)N(CCO)Cc1ccccc1,48*,-7,-19,37*
CCC(=O)NCCn1c(C)cc2ccccc21,-17,0,6,-1
Cc1nc2ccccc2n1S(=O)(=O)c1ccc(S(=O)(=O)N2CCCCCC2)cc1,-37,-2,14*,8
CCOC(=O)N1CCN(C(=O)CSc2nnc(Cn3c(=O)sc4ccccc43)n2C)CC1,-12,-2,4,9
Cc1csc(NC(=O)C(C)N2C(=O)c3ccccc3S2(=O)=O)n1 (configuration not stated),5,0,3,-2
CC1Oc2ccccc2N(CC(=O)Nc2ccc3c(c2)OCCO3)C1=O (configuration not stated),-12,-1,-4,8
COc1ccc(NS(=O)(=O)c2cc(C(=O)O)ccc2C)cc1,-29,-1,12*,5
Cc1c(C(=O)OCC(=O)Nc2ccc(S(N)(=O)=O)cc2)oc2c1ccc1ccccc12,-21,10,12*,-48
Cc1ccc(N=C2NC(=O)CS2)cc1,9,-1,10,7
Cc1sc2nc(CN3CCN(c4ccc(O)cc4)CC3)[nH]c(=O)c2c1C,-39,-1,12*,5
CC1=NNC(=O)/C1=C\c1cn(-c2ccccc2)nc1-c1ccc(F)cc1,-46,7,17*,-34
CCN1C(N(C)CCc2c[nH]c3ccccc23)=N[C@@H](c2cccc(C(F)(F)F)c2)C(C(=O)OC)=C1C,-66,3,22*,-19
SMILES,HTR5A inv ctr,MOR-DOR ag,HTR5A ag ctr,OPRM1-OPRD1 inv
Cn1ncc2c(O/N=C(\N)c3ccc(C(F)(F)F)cc3)ncnc21,1,39*,48*,-196
CCOC(=O)CSc1nnc(Cn2c(=O)sc3ccccc32)n1C,-29,-1,11*,4
Cc1cnc(=O)[nH]c1SCc1ccccc1F,-3,-2,-4,9
CCN(C(=O)CSc1ncccc1C(=O)OC(C)C)c1cccc(C)c1,-13,-1,11*,5
Cc1cc(C(=O)NN)c2cc(Br)ccc2n1,-41,1,13*,-4
Cc1nn(-c2ccccc2)c(C)c1NC(=O)COC(=O)CC(C)c1ccccc1 (configuration not stated),-2,-2,1,12
Cc1ccc(S(=O)(=O)N2CCN(C(=O)c3ccc4ccccc4n3)CC2)c(C)c1,13,-2,1,6
O=C(Nc1ccc2c(c1)CCC2)c1ccc(Cl)nc1,-4,2,2,-11
Cc1ccc(C(=O)NCCCNC(=O)COc2ccc(Cl)cc2)cn1,8,-3,-3,15
CC[n+]1ccc(/C=C/c2ccc(N(C)C)cc2)c2ccccc21,34*,-6,-14,27
CN1CCN(C2=C(Cl)C(=O)c3ccccc3C2=O)CC1,14,28*,-3,-136
COc1cc(C)c(NC(=O)COc2cccc3c2OC(C)(C)C3)cc1OC,-14,-1,6,4
Cc1ccc(C)c(OCCC(=O)N(C)CC(=O)Nc2c(C)cccc2C)c1,3,-2,-1,10
Fc1ccc(-c2csc(=S)[nH]2)cc1,7,-1,-3,3
CC(NC(=O)CN1C(=O)NC2(CCCC2)C1=O)c1ccc2ccccc2c1 (configuration not stated),13,-4,-5,16
CC1Oc2ccccc2N(CC(=O)Nc2ccc(F)cc2)C1=O (configuration not stated),-40,-3,11*,13
COc1ccccc1N(CC(=O)NC1CCCCC1)C(=O)CNC(=O)c1cccs1,-15,-2,5,10
COCC(C)n1c(C)cc(C(=O)COC(=O)c2c(C)nn(-c3ccccc3)c2C)c1C (configuration not stated),-23,3,10*,-15
Cc1cccc(NC(=O)CN2C(=O)N/C(=C/c3ccc(C)s3)C2=O)c1,-23,23*,12*,-145
c1ccc(C(c2c[nH]c3ccccc23)c2c[nH]c3ccccc23)nc1,-76,2,32*,-7
C=CCN(CC=C)Cc1c(O)ccc2c1oc(=O)c1ccccc12,32,-8,-8,45*
CC(C(=O)Nc1ccccc1Br)N1c2cccc3cccc(c23)S1(=O)=O (configuration not stated),13,0,-5,1
Cc1ccc(Nc2cc(C)nn2-c2nc(C)cc(=O)[nH]2)cc1,-3,-9,-7,55*
COc1ccc(S(=O)(=O)Cc2ccc(C(=O)N3CCOCC3)o2)cc1,-23,-2,8,9
CC(=O)C1=C(O)C(=O)N(Cc2cccnc2)C1c1ccccc1 (configuration not stated),-24,0,-8,3
COc1cc(C2C=C(Nc3ccccc3)C(=O)N2c2ccccc2)ccc1O (configuration not stated),14,0,-5,2
CCC(CC)NC(=O)C1CCN(c2ccc(S(=O)(=O)N3CCOCC3)cc2[N+](=O)[O-])CC1,9,-2,-1,9
CC(/C=C/c1ccco1)=N\NC(=O)CNc1ccc2ccccc2c1,-18,0,12*,-1
O=C(COc1cccc(Br)c1)NN=C1c2ccccc2-c2ccccc21,-12,-2,1,12
